“And” between values parts separate entries of the source, which are not always exact repeats. Equal values may be shown once. About 2,000 (36%) of roughly 5,500 compounds were called active. Inconclusive results (about 18%) are left out. Rule as the data show it: active = normalized growth mostly below about 0.91 (no sharp cut-off); inconclusive = no clear call, values can overlap the other calls; inactive = mostly above about 0.92. The list shows a part of the results.
Test: chemical genetic growth profiling, strain panel (AID 1159580);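 also: tested at 20 µM; growth read once vehicle control cultures reached saturation at 30 °C; 1 = growth at the plate median or of vehicle wells; lower values mean less growth of the strain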
Conditions: S. cerevisiae deletion strains, growth OD

Measured: normalized growth

CC(C)CCCC(C)C1CCC2C3CC(=O)[C@H]4C[C@@H](O)CC[C@]4(C)C3CC[C@]12C (stereo partly drawn)
active: locus YLR262C, strain YPT6 (second series), active compounds read low 0.76
inactive: locus YAL021C, strain ccr4, active compounds read low 0.997 | locus YAL026C, strain drs2, active compounds read low 0.98 | locus YAL030W, strain snc1, active compounds read low 1.01 | locus YBL061C, strain skt5, active compounds read low 1 | locus YBR009C, strain hhf1, active compounds read low 1 | locus YBR021W, strain FUR4, active compounds read low 1.06 | locus YBR023C, strain chs3, active compounds read low 1 | locus YBR171W, strain sec66, active compounds read low 1 | locus YBR229C, strain ROT2, active compounds read low 1.02 | locus YBR231C, strain swc5, active compounds read low 0.975 | locus YBR279W, strain paf1, active compounds read low 1.01 | locus YCL011C, strain gbp2, active compounds read low 1.02 | locus YCL016C, strain dcc1, active compounds read low 1.01 | locus YCL029C, strain bik1, active compounds read low 1.01 | locus YCL061C, strain MRC1, active compounds read low 1.01 | locus YCL069W, strain vba3, active compounds read low 1.03 | locus YCR088W, strain abp1, active compounds read low 1 | locus YDL005C, strain med2, active compounds read low 1.01 | locus YDL035C, strain GPR1, active compounds read low 1.01 | locus YDL040C, strain nat1, active compounds read low 1.01 | locus YDL074C, strain BRE1, active compounds read low 1.05 | locus YDL101C, strain DUN1, active compounds read low 1.02 | locus YDL185W, strain tfp1, active compounds read low 1.07 | locus YDL192W, strain arf1, active compounds read low 1.02 | locus YDR001C, strain nth1, active compounds read low 1.02 | locus YDR069C, strain doa4, active compounds read low 1 | locus YDR101C, strain arx1, active compounds read low 1.01 | locus YDR137W, strain rgp1, active compounds read low 0.908 | locus YDR150W, strain NUM1, active compounds read low 1 | locus YDR159W, strain sac3, active compounds read low 0.963 | locus YDR162C, strain NBP2, active compounds read low 1.04 | locus YDR195W, strain ref2 1.01 | locus YDR297W, strain sur2, active compounds read low 1 | locus YDR318W, strain mcm21, active compounds read low 1.01 | locus YDR334W, strain swr1, active compounds read low 1.02 | locus YDR335W, strain msn5, active compounds read low 1.02 | locus YDR388W, active compounds read low 1.01 | locus YDR392W, strain spt3, active compounds read low 0.942 | locus YDR502C, strain sam2, active compounds read low 1.01 | locus YEL003W, strain gim4, active compounds read low 1.01 | locus YEL037C, strain rad23, active compounds read low 1 | locus YEL061C, strain CIN8 (second series), active compounds read low 1.01 | locus YEL061C, strain CIN8, active compounds read low 1 | locus YER015W, strain faa2, active compounds read low 1 | locus YER016W, strain bim1, active compounds read low 1.01 | locus YER110C, active compounds read low 1 | locus YER111C, strain swi4, active compounds read low 1 | locus YER155C, strain BEM2 (second series), active compounds read low 1.07 | locus YER155C, strain BEM2, active compounds read low 0.997 | locus YER167W, strain BCK2, active compounds read low 1.03 | locus YFR010W, strain ubp6, active compounds read low 1.02 | locus YGL078C, strain dbp3, active compounds read low 1.01 | locus YGL086W, strain mad1, active compounds read low 1.03 | locus YGL167C, strain pmr1, active compounds read low 0.998 | locus YGL173C, strain kem1, active compounds read low 1 | locus YGL227W, strain vid30, active compounds read low 1.01 | locus YGL240W, strain doc1, active compounds read low 0.904 | locus YGL248W, strain PDE1, active compounds read low 1.01 | locus YGL253W, strain hxk2, active compounds read low 1.02 | locus YGR135W, strain pre9, active compounds read low 1 | locus YGR252W, strain gcn5, active compounds read low 1.06 | locus YHR013C, strain ard1, active compounds read low 1.01 | locus YHR027C, strain rpn1, active compounds read low 1.01 | locus YHR030C, strain SLT2, active compounds read low 1.02 and 1.05 | locus YHR079C, strain IRE1 (second series), active compounds read low 0.99 | locus YHR079C, strain IRE1, active compounds read low 1.04 | locus YHR094C, strain hxt1, active compounds read low 1.01 | locus YHR129C, strain ARP1, active compounds read low 1.02 | locus YHR142W, strain chs7, active compounds read low 1.04 | locus YHR200W, strain rpn10, active compounds read low 1.03 | locus YIL066C, strain RNR3, active compounds read low 1.04 | locus YIL073C, strain SPO22, active compounds read low 1.05 | locus YIL125W, strain kgd1, active compounds read low 0.998 | locus YIR030C, strain dcg1, active compounds read low 1.01 | locus YJL092W, strain hpr5, active compounds read low 1.02 | locus YJL095W, strain BCK1 (second series), active compounds read low 1.01 | locus YJL095W, strain BCK1, active compounds read low 1.03 | locus YJL115W, strain asf1, active compounds read low 0.991 | locus YJL129C, strain trk1, active compounds read low 1.04 | locus YJL134W, strain LCB3, active compounds read low 1.01 | locus YJL154C, strain vps35, active compounds read low 1.02 | locus YJL164C, strain tpk1, active compounds read low 1.01 | locus YJL166W, strain qcr8, active compounds read low 1.06 | locus YJL168C, strain set2, active compounds read low 1 | locus YJL187C, strain SWE1 (second series), active compounds read low 1.01 | locus YJL187C, strain SWE1, active compounds read low 1.02 | locus YJR043C, strain POL32, active compounds read low 1.05 | locus YJR066W, strain TOR1, active compounds read low 0.998 | locus YKL009W, strain mrt4, active compounds read low 1.01 | locus YKL068W, active compounds read low 1.02 | locus YKL085W, strain MDH1 (second series), active compounds read low 1.01 | locus YKL085W, strain MDH1, active compounds read low 1.01 | locus YKL160W, strain elf1, active compounds read low 1.02 | locus YKL190W, strain CNB1, active compounds read low 1.02 | locus YKR001C, strain vps1, active compounds read low 1.02 | locus YKR026C, strain gcn3, active compounds read low 1 | locus YKR091W, strain srl3, active compounds read low 1.01 | locus YLL001W, strain dnm1, active compounds read low 0.982 | locus YLL026W, active compounds read low 0.999 | locus YLL041C, strain sdh2, active compounds read low 1.01 | locus YLR027C, strain aat2, active compounds read low 0.99 | locus YLR039C, strain RIC1, active compounds read low 0.767 | locus YLR058C, strain SHM2, active compounds read low 1.01 | locus YLR102C, strain apc9, active compounds read low 1.01 | locus YLR113W, strain HOG1, active compounds read low 0.986 | locus YLR221C, strain rsa3, active compounds read low 0.991 | locus YLR258W, strain gsy2, active compounds read low 0.994 | locus YLR262C, strain YPT6, active compounds read low 0.831 | locus YLR268W, strain sec22, active compounds read low 1.03 | locus YLR320W, strain mms22, active compounds read low 1.02 | locus YLR330W, strain CHS5, active compounds read low 1.01 | locus YLR342W, strain FKS1 (second series), active compounds read low 1.02 | locus YLR342W, strain FKS1, active compounds read low 1.01 | locus YLR357W, strain rsc2, active compounds read low 1.04 | locus YLR370C, strain arc18, active compounds read low 1.02 | locus YLR371W, strain rom2, active compounds read low 1 | locus YLR384C, strain iki3, active compounds read low 0.99 | locus YLR418C, strain cdc73, active compounds read low 1.08 | locus YML016C, strain PPZ1, active compounds read low 0.995 | locus YML032C, strain rad52, active compounds read low 1 | locus YML120C, strain ndi1, active compounds read low 1.02 | locus YML124C, strain tub3, active compounds read low 1 | locus YMR058W, strain fet3, active compounds read low 1.01 | locus YMR078C, strain ctf18, active compounds read low 1.04 | locus YMR125W, strain sto1, active compounds read low 1.02 | locus YMR129W, active compounds read low 1 | locus YMR205C, strain PFK2, active compounds read low 1.02 | locus YMR223W, strain ubp8, active compounds read low 1.01 | locus YMR231W, strain pep5, active compounds read low 1.02 | locus YMR307W, strain GAS1, active compounds read low 1.12 | locus YNL067W, strain RPL9B, active compounds read low 1.03 | locus YNL071W, strain lat1, active compounds read low 1.02 | locus YNL183C, strain NPR1, active compounds read low 1 | locus YNL209W, strain ssb2, active compounds read low 1.01 | locus YNL233W, strain BNI4, active compounds read low 1.04 | locus YNL248C, strain rpa49, active compounds read low 1 | locus YNL250W, strain rad50, active compounds read low 1 | locus YNL271C, strain bni1, active compounds read low 1 | locus YNL298W, strain CLA4, active compounds read low 1.01 | locus YNL307C, strain MCK1, active compounds read low 1.04 | locus YNL322C, strain KRE1 (second series), active compounds read low 1.01 | locus YNR049C, strain mso1, active compounds read low 1 | locus YNR052C, strain pop2, active compounds read low 0.997 | locus YOL006C, strain TOP1, active compounds read low 1.14 | locus YOL012C, strain htz1 1.15 | locus YOL147C, strain pex11, active compounds read low 1.01 | locus YOR001W, strain rrp6, active compounds read low 0.969 | locus YOR061W, strain CKA2, active compounds read low 1.02 | locus YOR069W, strain VPS5, active compounds read low 1 | locus YOR070C, strain gyp1, active compounds read low 0.989 | locus YOR080W, strain dia2, active compounds read low 0.998 | locus YOR083W, strain WHI5, active compounds read low 1.02 | locus YOR106W, strain vam3, active compounds read low 1.02 | locus YOR136W, strain idh2, active compounds read low 1 | locus YOR144C, strain elg1, active compounds read low 1 | locus YOR184W, strain ser1, active compounds read low 1.04 | locus YOR231W, strain MKK1, active compounds read low 1.02 | locus YOR265W, strain rbl2, active compounds read low 1 | locus YOR270C, strain vph1, active compounds read low 1.04 | locus YOR290C, strain snf2, active compounds read low 1.03 | locus YOR316C, strain cot1, active compounds read low 1 | locus YPL051W, strain arl3, active compounds read low 0.985 | locus YPL055C, strain LGE1, active compounds read low 1.07 | locus YPL078C, strain atp4, active compounds read low 1.02 | locus YPL106C, strain sse1, active compounds read low 1.02 | locus YPL240C, strain hsp82, active compounds read low 1.01 | locus YPL256C, strain CLN2, active compounds read low 1.04 | locus YPR119W, strain clb2, active compounds read low 1 | locus YPR141C, strain kar3, active compounds read low 1.01 | locus YPR163C, strain tif3, active compounds read low 1.01 | locus YPR167C, strain met16, active compounds read low 0.995 | strain wtn01, active compounds read low 1.03
